Experimental data: PubChem BioAssay (NCI)
Compounds without any hit were thinned out: in the full panel of roughly 83,000, 20% have a hit.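 In brief: 96-well plates, 48 h treatment, single concentration, percent growth endpoint.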 Calls of active or inactive are those of the source. The calls were made as follows: active = growth percent below 10; inactive = the rest.

Tested on: HL-60(TB) leukemia
Assay: NCI-60 one-dose screen, 48 h (100 = growth as untreated, 0 = no growth, -100 = all killed)
Details: 10 µM unless noted

| Structure (SMILES) | growth |
| --- | --- |
| O=C(O)c1ccccc1C(F)(F)F | 100% (inactive) |
| COc1cc2cc(Oc3ccc(NC(=O)Nc4cccc(C(F)(F)F)c4)cc3)c(C)nc2cc1OCCN1CCCCC1 | -51.9% (active) |
| NC1(CO)COC(c2ccccc2)OC1 (stereo not given) | 89.2% (inactive) |
| CCn1cc(CNc2ccc(C(=O)Nc3cc4cc(OC)c(OC)cc4c(C)n3)cc2)cn1 | 32.8% (inactive) |
| Cc1ccc(C(=O)O)o1 | 101% (inactive) |
| O=C(c1ccccc1)c1ccc(C2CCCCC2)cc1 | 101% (inactive) |
| Cc1ccc(-c2cc3nc(-c4ccccc4)nc(C(Cl)Cl)n3n2)cc1 | 12.6% (inactive) |
| COc1cc2c(C#N)n3c(c2cc1OC)C(=O)C(c1ccccc1)Oc1ccccc1-3 (stereo not given) | 61.1% (inactive) |
| COc1ccc(OC)c(Cn2cc3c(c2)-c2oncc2CC3)c1 | 13.7% (inactive) |
| COc1ccc(-n2[nH]c3c(cnc4ccccc43)c2=O)cc1 | 97.3% (inactive) |
| COc1ccc(CCN2C(=O)/C(=C/c3ccc(C4Oc5ccccc5C5CC(c6ccccc6)=NN54)cc3)SC2=S)cc1 (stereo not given) | 97.7% (inactive) |
| C[N+](C)(C)c1ncnc2[n-]cnc12 | 103% (inactive) |
| CC[C@]12C=CCN3CC[C@@]4(c5ccc(OC)cc5N(C)[C@H]4[C@@](O)(C(=O)OC)[C@@H]1OC(=O)CCC(=O)O[C@H]1CC[C@H]4[C@@H]5CC[C@H]6CC(=O)CC[C@]6(C)[C@H]5CC[C@]14C)[C@@H]32 | -38.2% (active) |
| N#CC(=S)Nc1ccc(Cl)c(Cl)c1 | 8.99% (active) |
| CCN(CC)c1ccc(C(=O)c2ccc(N(CC)CC)cc2)cc1 | 9.59% (active) |
| O=C1CSC(c2ccccc2O)N1c1nnc(Cn2ccnc2)o1 (stereo not given) | 24.9% (inactive) |
| COc1ccc(-c2oc(=O)ccc2-c2cc(OC)c(OC)c(OC)c2)cc1O | -58.9% (active) |
| COc1cccc(-c2nn(-c3ccccc3)cc2-c2ccnc(-c3cccnc3)c2)c1 | 56.8% (inactive) |
| O=C(O)c1ccc2c(c1)C(=O)N(Cc1ccccc1)C2=O | 93.1% (inactive) |
| Nc1c(C(=O)Nc2cccc3ccncc23)sc2nc3c(cc12)C(=O)CCC3 | 14.7% (inactive) |

| Structure (SMILES) | growth |
| --- | --- |
| CC(=O)c1cc(C(=O)c2ccc3c(c2)Sc2ccccc2N3)n2ccccc12 | 14.3% (inactive) |
| COc1ccccc1CNc1c2ccccc2nc2ccccc12 | 44.8% (inactive) |
| CCCCCN1C=C/C(=C\C(=O)N(C)c2ccc(Oc3ccccc3)cc2)c2ccccc21 | 66.9% (inactive) |
| ClCCOCCOc1ccc(C2CCCCC2)cc1 | 105% (inactive) |
| CN(C)c1ccc(C(=C2C=CC(=[N+](C)C)C=C2)c2ccc(N(C)C)cc2)cc1 (tested in a mixture with another compound) | -51.3% (active) |
| NC(=O)N/N=C\c1ccc([N+](=O)[O-])o1 | 120% (inactive) |
| COc1cc2c(cc1OC)-c1ccc3cc4c(cc3c1N(CCCN1CCCCC1)C2)OCO4 | 37.1% (inactive) |
| O=C1CCC(=O)N1Cc1ccccc1 | 102% (inactive) |
| O=C(CCc1nnc2sc(-c3cc(O)c(O)c(O)c3)nn12)c1nc2ccccc2[nH]1 | 100% (inactive) |
| Cc1ccc(-c2nc(SCC(=O)N3CCN(c4cc5c(cc4F)c(=O)c(C(=O)O)cn5C4CC4)CC3)nc(Cl)c2C#N)cc1 | 101% (inactive) |
| NC(=O)c1ccc[n+](CC(=O)N2CCN(c3cc4c(cc3F)c(=O)c(C(=O)O)cn4C3CC3)CC2)c1 | 106% (inactive) |
| COc1ccc(-c2nc(C#N)c(NCC(c3ccco3)N3CCCC3)o2)cc1 (stereo not given) | -14.1% (active) |
| Cc1ccc(/C=C2\COc3ccc(O)c(O)c3C2=O)cc1 | -15% (active) |
| Nc1ncnc2c1c(-c1ccc(Oc3ccccc3)cc1)nn2CC1SSCC1O (stereo not given) | -25.9% (active) |
| O=C(NNC(=O)c1ccc(NC(=O)c2ccccn2)cc1)Nc1ccc([N+](=O)[O-])cc1 | 97.9% (inactive) |
| Cc1nc(Nc2cccnc2)sc1C(=O)/C=C/c1ccc(Cl)cc1 | -4.8% (active) |
| Cc1ccc(-c2nc3nc(-c4ccccc4)nc(N4CCCN(S(C)(=O)=O)CC4)c3o2)cc1 | 99.6% (inactive) |
| COc1ccc(/C(=C\c2cc(OC)c(OC)c(OC)c2)C(=O)Nc2nc3ccc(Cl)cc3s2)cc1 | 81.4% (inactive) |
| CN(CCc1ccccc1)C(=S)N(C(=O)c1ccc([N+](=O)[O-])cc1)c1ccc(Cl)cc1 | 45% (inactive) |
| COC(=O)CCCCN=Cc1c(O)c(O)c(C(C)C)c2cc(C)c(-c3c(C)cc4c(C(C)C)c(O)c(O)c(C=NCCCCC(=O)OC)c4c3O)c(O)c12 | 10.9% (inactive) |
